D1 ag: human D1 receptor agonism | P21728 | hit rate 1% among 360,000 | HEK293 T-REx D1 cells, calcium flux, agonist mode | activation, % at 2 µM
Target sequence (P21728 whole entry, looked up): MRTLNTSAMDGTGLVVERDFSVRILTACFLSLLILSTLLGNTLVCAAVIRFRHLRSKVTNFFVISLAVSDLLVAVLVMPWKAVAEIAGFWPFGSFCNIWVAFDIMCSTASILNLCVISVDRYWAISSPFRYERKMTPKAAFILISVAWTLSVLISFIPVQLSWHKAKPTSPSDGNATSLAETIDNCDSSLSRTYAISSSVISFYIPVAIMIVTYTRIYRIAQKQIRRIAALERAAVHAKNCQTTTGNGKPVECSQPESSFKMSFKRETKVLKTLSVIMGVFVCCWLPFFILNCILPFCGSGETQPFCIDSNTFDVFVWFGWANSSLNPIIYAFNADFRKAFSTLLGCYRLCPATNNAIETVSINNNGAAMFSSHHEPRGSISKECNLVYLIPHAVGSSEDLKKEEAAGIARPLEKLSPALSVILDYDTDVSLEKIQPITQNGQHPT
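Agonism was scored from calcium flux recorded over 180 s (1 read/s) after pintool compound addition, following a 10-cycle baseline. Cells were inducible force-coupled HEK293 TREx D1, plated overnight at 30 C and loaded with no-wash calcium dye.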
D1 antag: human D1 dopamine receptor antagonism | activity change, negative = inhibition, % at 10 µM | P21728 | HEK293 TREx D1 cells, calcium flux, dopamine EC80; hits give low values | hit rate 3.2% among 360,000; in the data active = activity change below about -30%
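Tetracycline-induced HEK293 T-REx cells with force-coupled D1 receptor were loaded with a no-wash calcium dye. Compound was added after a 10 s baseline and read kinetically for 180 s; EC80 dopamine was then added and calcium flux followed another 180 s.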
TRHR ag: activates the human TRH receptor; P34981; TRHR cells, calcium flux fluo-8, FDSS agonist mode; activation, % at 2 µM; hit rate 0.18% among 360,000
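Fluo-8-loaded TRHR cells; 10 s baseline, compound added, kinetic Ca2+ fluorescence read 1/s, agonist mode.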
D1 potentiator: human D1 dopamine receptor positive modulation | hit rate 0.036% among 360,000 | potentiation, % at 10 µM | P21728 | AID 504651 | HEK293 TREx D1 cells, calcium flux, dopamine EC20 potentiation; in the data active = potentiation above about 30%
TRHR enhancer: TRH receptor (human) allosteric enhancement. P34981. TRHR cells, fluo-8 calcium fluorescence, EC20 TRH enhancement. enhancement, % at 2 µM. hit rate 0.66% among 360,000; in the data active = enhancement above about 30%
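Enhancer read-out: after compound pinning and an initial kinetic agonist-mode read, an EC20 of TRH (10 nM final) was injected and fluo-8 calcium signal (Ex 480/Em 530) followed at 1 s/cycle for 100 cycles in TRHR-expressing cells.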
A number is an active result; i = inactive; nt = not tested or not shown; ! = repeats disagree. This is a sample that favours compounds with a hit; in the whole collection about 4.7% have one here. Cut-off read from the data, not from the text of the source, unless noted: active = activation above about 30%; inactive = the rest.

SMILES	D1 ag	D1 antag	TRHR ag	D1 potentiator	TRHR enhancer
COc1ccc(Cn2cc(S(=O)(=O)c3ccc(C)cc3)c(=O)c3cc(F)ccc32)cc1	i	i	i	i	i
COc1ccc(CN2CCCC(C(=O)Nc3cccc(-n4cccn4)c3)C2)cc1 (stereo not given)	i	-53	i	i	i
CC(=O)C1=C(O)C(=O)N(c2cccc(C(=O)O)c2)C1c1ccccc1F (stereo not given)	i	-87	i	i	i
COc1ccc(-c2[nH]n(-c3ccc([N+](=O)[O-])cc3)c(=O)c2C=NCc2ccncc2)cc1	i	-31	i	i	i
COc1cc(CNCc2ccc(Br)cc2)cc(OC)c1	82.4	i	i	i	i
Cc1cc(C)cc(-n2c(C)cc(C(=O)CSc3nnnn3C)c2C)c1	41	i	i	i	i
N#Cc1ccccc1CSc1ccc(-c2nc3ccccc3[nH]2)cn1	i	-35.2	i	i	i
Cc1cc2c(c(SCC#N)n1)C(=O)OC2	i	i	i	i	i
O=C(NCc1ccccc1)N1CCN(c2ccccc2)CC1	i	i	i	i	i
COc1ccc(C2=NN(C(=O)CSc3nnc(C)c(=O)n3N)C(c3ccco3)C2)cc1 (stereo not given)	i	-80	i	i	i
Cc1cccc(Cn2c(=O)n(Cc3ccccc3)c(=O)c3sc4ccccc4c32)c1	i	i	i	i	i
COc1cc(/C=C/c2nc(C#N)c(N3CCC(C)CC3)o2)cc(OC)c1OC	i	i	i	i	i
Cc1ccn(S(=O)(=O)c2ccc(N3CCCC3=O)cc2)n1	i	i	i	i	i
COc1ccc(-n2nc3c(N4CCC(C(=O)NCc5cccc(F)c5)CC4)nnc(C)c3c2C)cc1	i	i	i	i	i
CN1CCc2cccc3c2C1Cc1ccc(O)c(O)c1-3 (stereo not given)	48	-75	i	i	i
CC(C)CCNC(=O)C1CC(c2ccc(C(F)(F)F)cc2)=NO1 (stereo not given)	32	-42	i	i	i
COc1ccc(OCc2cc(C(=O)N(C)Cc3nccn3C)no2)c2ccccc12	i	-40	i	i	i
CN1CCN(c2ccc(NC(=O)CSc3nnnn3-c3ccccc3F)cc2)CC1	i	-45.6	i	i	i
Cc1cc(N2CCN(c3ccccc3)CC2)nc(NCc2ccccc2)n1	i	-50	i	i	i
Cc1cc(N2CCN(C)CC2)nc2ccc(NC(=O)Nc3ccc(Cl)cc3)cc12	i	i	i	i	i
CCCCn1c(N)c(N(CC)C(=O)c2cccc(OC)c2)c(=O)[nH]c1=O	i	-31	i	i	i
O=C(c1cc([N+](=O)[O-])ccc1Cl)N1c2ccccc2Sc2ccccc21	i	-36.6	i	i	i
Cc1ccccc1NC(=O)c1ccc2nc(N3CCOCC3)sc2c1	i	i	i	i	i
C[C@@H]1C(=O)O[C@H]2CC34[C@H]5C[C@@H](C(C)(C)C)[C@]36[C@@H](OC(=O)[C@@H]6O)O[C@@]4(C(=O)O5)[C@]21O (stereo not given in full)	i	i	i	i	i
Cc1nc(-c2ccc(F)cc2)sc1CCNC(=O)c1ccco1	i	i	i	i	i
SMILES	D1 ag	D1 antag	TRHR ag	D1 potentiator	TRHR enhancer
COc1ccc(CCNC(=O)COc2ccc(N(C)S(=O)(=O)c3ccc(C)cc3)cc2)cc1	i	-31	i	i	i
COc1ccc(-n2nc(C(=O)N3CCN(c4cccc(C)c4C)CC3)c3c4ccccc4n(C)c3c2=O)cc1	i	i	i	i	i
COc1cccc(C(C(=O)NCc2ccco2)N(Cc2ccco2)C(=O)Cn2nnc3ccccc32)c1 (stereo not given)	i	-33	i	i	i
NS(=O)(=O)c1ccc(NC(=O)CSc2nc3ccccc3[nH]2)cc1	i	-84	i	i	i
O=C(CSc1nc2ccccc2[nH]1)NC(=O)NCc1ccco1	i	-40	i	i	i
C/C(=N\OCC(=O)OCC(=O)N(C)c1ccccc1)c1ccc2c(c1)OCO2	i	i	i	i	i
O=C(COC(=O)c1cc(=O)[nH]c2ccccc12)c1ccccc1	i	i	i	i	i
O=C(O)C1CCCCC1C(=O)Nc1ccccc1Nc1ccccc1 (stereo not given)	i	-41.0	i	i	i
Cc1ccc(C(=O)CNc2ccccc2)cc1	i	i	i	i	i
c1ccc(OCCOc2cccc3cccnc23)cc1	i	i	i	i	i
